# Test results reported in PubChem BioAssay AID588463 (National Center for Advancing Translational Sciences (NCATS), 2011).
# The campaign covered roughly 1,200 compounds. About 15 (1%) were called active. Not shown: some 7% with an inconclusive outcome. The call rests on the fitted dose curve; in most records, active means well fitted activation curve with a large enough effect; inconclusive means small, poorly fitted or top-dose-only effect; inactive means flat fitted curve, though single readings scatter. Shown is part of a subset that was picked to be rich in actives.
# Target: Beta-2 adrenergic receptor (Homo sapiens) (UniProt P07550)
# Sequence (P07550 whole entry, looked up): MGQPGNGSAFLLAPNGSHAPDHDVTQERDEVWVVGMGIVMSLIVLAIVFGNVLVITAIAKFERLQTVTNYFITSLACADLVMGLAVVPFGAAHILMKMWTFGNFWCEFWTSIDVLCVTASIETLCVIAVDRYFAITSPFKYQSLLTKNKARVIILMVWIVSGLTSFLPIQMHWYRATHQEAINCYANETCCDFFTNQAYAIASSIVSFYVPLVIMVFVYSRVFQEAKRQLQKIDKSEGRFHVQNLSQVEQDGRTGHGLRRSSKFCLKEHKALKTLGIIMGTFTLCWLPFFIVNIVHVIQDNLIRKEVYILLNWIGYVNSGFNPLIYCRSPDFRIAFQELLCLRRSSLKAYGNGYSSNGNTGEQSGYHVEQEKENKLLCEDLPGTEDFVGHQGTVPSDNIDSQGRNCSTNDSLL
# Assay: qHTS assay of beta-arrestin-biased ligands of beta2-adrenergic receptor: Hit Validation;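 on activation: plate controls were DMSO for no effect and maximal isoproterenol or metaproterenol response for full effect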
# Settings: cell-based beta-arrestin recruitment to beta2AR; Potency: activation; series mostly up to 46.1 µM; activation: at the top concentration
# Description: The concept of biased agonism is an emerging concept of molecular pharmacology which proposes that seven transmembrane receptors (7TMRs) or G protein-coupled receptors (GPCRs), exist in multiple signaling conformations and complexes and that ligands (either agonists or antagonists) can induce signaling biased responses for distinct signal transduction cascades.
# Furthermore, accumulating evidence over the last decade has drawn attention to a novel function of beta-arrestins as signal transducers that scaffold various signaling molecules upon activation of 7TMRs. […] This beta-arrestin-biased signaling presumably leads to distinct physiological outcomes from those by G protein activation.
# Additionally, the active receptor conformations which […] on this beta-arrestin signaling are likely different from those activating G protein signaling
# The goal of this screening project will be to discover and optimize novel beta-arrestin-biased ligands for beta2-AR signaling. A luminescent cell-based assay for beta2-AR-mediated agonism, known as the Tango assay, has been validated in which ligand binding of a recombinant beta2-AR and subsequent recruitment of a recombinant beta-arrestin lead to the release of the transcriptional activator tTA, which upregulates transcription of a tTA-responsive luciferase gene.
# NIH Molecular Libraries Probe Production Network [MLPCN]
# NIH Chemical Genomics Center [NCGC]
# PI: Bryan Roth (UNC) and Bob Lefkowitz (Duke)
# NCGC Assay Protocol Summary:
# Tango cells were dispensed into white, solid, tissue-culture-treated 1536-well plates at 1500 cells/well in DMEM, containing 1% fetal bovine serum (FBS). Then, 23 nL of compounds or DMSO were delivered to each well using a pin tool. Plates were incubated at 37 degrees C, 5% CO2 for 18 hr. Then 2.5 uL luminescent substrate mix (in-house prepared: 150 mM Tris-Cl, pH 7.6, 3 mM MgCl2, 1% Triton X-100, 5 mM DTT, 0.5 mM CoA, 0.15 mM ATP, 0.44 mM D-luciferin, final concentrations) was added to each well. Plates were then incubated for 15 minutes at room temperature, and subsequently measured on a ViewLux plate reader for luminescent signal using a clear filter with a 10 second exposure and 2x binning. The %Activity was determined from the corrected luminescence values.
# Concentration-response curves were fitted to the signals arising from the resulting luminescence. The concentration-effect curves were then classified based on curve quality (r2), response magnitude and degree of measured activity, and compounds were subsequently categorized based on their curve class.
# Keywords: biased agonism, beta2-AR, beta-arrestin, GPCR, 7TMR, Tango, luminescence, MLSMR, MLPCN, NIH Roadmap, qHTS, NCGC
# Potency means the concentration at half of the fitted maximal effect.
SMILES,activation,Potency
O=C(N/N=C/c1ccc(-c2ccccc2[N+](=O)[O-])o1)[C@H]1C[C@@H]1c1ccccc1,4.62% (inactive),
S=c1nc2ccccc2c2nc(-c3ccccc3)[nH]n12,-2.79% (inactive),
CCC(=O)Nc1cccc(-c2nnc(SCC(=O)c3ccccc3)n2C)c1,-3.27% (inactive),
O=C(O)CCC(=O)N1N=C(c2ccccc2)CC1c1ccc2nccnc2c1 (stereo not drawn),-2.51% (inactive),
O=C(N/N=C\C=C\c1ccco1)C1COc2ccccc2O1 (stereo not drawn),-2.32% (inactive),
COc1ccc(-c2c(-c3ccccc3)c(C(=O)C(=O)NCCCN(C)C)n3ccc4cc(OC)c(OC)cc4c23)cc1OC,-2.83% (inactive),
COc1cccc(NC(=S)N/N=C2\CC(C)(C)Oc3ccc(O)cc32)c1,-2.24% (inactive),
O=C(CNCc1ccccc1Cl)Nc1ccc2c(c1)OCCO2,-0.278% (inactive),
Cc1oc(-c2ccccc2Cl)nc1CN1CCCCC1c1cccnc1 (stereo not drawn),-3.35% (inactive),
CCOc1ccccc1N=Nc1c(C)[nH]n(C(N)=S)c1=O,-1.78% (inactive),
Cc1cccc(NC(=S)N=Nc2c(O)n(CN3CCOCC3)c3ccccc23)c1C,-2.46% (inactive),
CCOc1ccc2nc(NC(=S)N(C)C)sc2c1,-1.49% (inactive),
Fc1ccccc1NC(=S)Nn1cnnc1,-2.95% (inactive),
CCc1ccc(CNc2ccc(O)cc2)cc1,-3.25% (inactive),
O=C(NC(=S)N1CCCCCC1)c1ccccc1Cl,-2.85% (inactive),
COc1ccc2nc(NC(=S)N(C)C)sc2c1,-2.69% (inactive),
COc1ccc2c(c1)c1ncn(CCN3CCCCC3)c(=O)c1n2C,-0.19% (inactive),
CCNC(=S)N/N=C/c1sccc1C,-3.21% (inactive),
Cc1cc(=O)n2cccc(O)c2n1,-5.71% (inactive),
CCOC(=O)c1c(C)[nH]c(N=Nc2ccc(C)cc2C)c1C,-10.2% (inactive),
C=C(C)c1cccc(C(C)(C)NC(=O)NC(c2ccccc2)c2ccc(OC)cc2)c1 (stereo not drawn),8.73% (inactive),
O=c1ccc(S(=O)(=O)N2CCCC2)c[nH]1,-1.52% (inactive),
Cc1cccc(NNC(=S)Nc2c(C)cccc2C)c1,-0.528% (inactive),

SMILES,activation,Potency
O=C(NCCN1CCOCC1)c1ccccc1Cl,0.534% (inactive),
COCCNC(=S)NN=C1CCC(c2ccccc2)CC1 (stereo not drawn),-3.79% (inactive),
CCN(C(=O)Cn1c(Cl)nc2c1c(=O)n(C)c(=O)n2C)C1CCCCC1,-1.79% (inactive),
CCOC(=O)C1CCN(C(=O)Nc2c(-c3ccccc3)noc2C)CC1,-2.17% (inactive),
CCOC(=O)C1CCN(Cc2cnc(Oc3ccc(N)cc3)s2)CC1,-1.52% (inactive),
COc1ccc(N/C=C/C(=O)C(F)(F)F)cc1,-0.916% (inactive),
CCCCn1c(Cc2ccccc2)n[nH]c1=S,-2.41% (inactive),
Cc1ccc(C2=NOC(C)(c3nnc(-c4ccc(F)cc4)o3)C2)cc1 (stereo not drawn),-4.53% (inactive),
O=C1NC(c2ccc(-c3ccccc3[N+](=O)[O-])o2)C(C(=O)c2ccc(F)cc2)C(O)(C(F)(F)F)N1 (stereo not drawn),-4.07% (inactive),
Cc1ccc(SCc2cc(=O)[nH]c(/N=C(\N)Nc3ccc(C)c(C)c3)n2)cc1,-2.5% (inactive),
O=C(CN1CCN(Cc2ccccc2)CC1)c1ccc(Br)cc1,-2.66% (inactive),
CCOc1cccc(N)c1,-1.3% (inactive),
Cc1nc(C)c(CC(=O)N/N=C/c2ccc(O)cc2)c(=O)[nH]1,-2.66% (inactive),
Cc1ccc(C2C3=C(CC(C)(C)CC3=O)NC3=C2C(=O)c2ccccc23)cc1 (stereo not drawn),0.4% (inactive),
O=C(CSc1cccc[n+]1[O-])c1cc2ccccc2o1,-1.76% (inactive),
O=C(/C=C/c1ccc(Cl)cc1)NC(=S)Nc1ccccc1C(=O)O,0.6% (inactive),
O=C(N/N=C/C(Br)=C\c1ccccc1)c1n[nH]c2c1CCC2,0.218% (inactive),
Cc1ccc(/C=C/C(=O)c2ccccc(=O)c2O)c(C)c1,0.972% (inactive),
Cn1cccc1C(=O)NC(=O)CSc1cccc[n+]1[O-],-3.1% (inactive),
CCC(Sc1nc2ccsc2c(=O)n1-c1ccc(Cl)c(C)c1)C(=O)NCc1ccco1 (stereo not drawn),-1.32% (inactive),
Cc1cccc(N=C2NC(=O)/C(=C/c3cccs3)S2)c1,-0.803% (inactive),
C/C(=N\NC(=S)NC(C)C)c1ccccc1,-3.07% (inactive),
CCN1CCN(C(=S)NC(=O)c2cccc(Br)c2)CC1,-2.87% (inactive),

SMILES,activation,Potency
CC(c1ccccc1)n1c(-c2ccc(C(C)(C)C)cc2)n[nH]c1=S (stereo not drawn),-2.9% (inactive),
CCCNC(=O)c1ccc(N2CCC3(CC2)CC(c2cccc(Br)c2)=NO3)c(NC(=O)c2ccc(Br)cc2)c1,-1.42% (inactive),
Cc1nn(-c2ccccc2)c(C)c1/C=N/NC(=O)CSc1nnc(SCc2ccccc2Cl)s1,-0.869% (inactive),
Cc1ccc2c(c1)C(=O)N1[C@H]3c4ccccc4OC[C@@H]3[C@H](c3ccccc3)[C@]1(C)C(=O)N2,1.92% (inactive),
CCCn1c(-c2ccc(F)cc2)n[nH]c1=S,-4.3% (inactive),
O=c1[nH]c(CSc2ccccn2)nc2c1cnn2-c1ccccc1,-0.631% (inactive),
COc1ccc(C(=O)C2CCCN(Cc3cnc(N4CCCC4)s3)C2)cc1OC (stereo not drawn),-2.07% (inactive),
Cc1ccc(CN2CCSCC2)c(C)c1,-2.68% (inactive),
CC(C)C(=O)COc1c2occc2cc2ccc(=O)oc12,-4.07% (inactive),
COc1ccc(NC(=S)NC(=O)c2ccc(Br)o2)cc1,-3.83% (inactive),
Cc1ccccc1OCC(=O)N/N=C/c1sc(=O)n(Cc2cccc(C(=O)O)c2)c1Cl,-1.41% (inactive),
CC1CCCN(C(=O)Cn2nnc(-c3ccc(F)cc3)n2)C1 (stereo not drawn),-0.544% (inactive),
CN1CCN(C(=S)NC(=O)c2ccc(Br)cc2)CC1,-0.998% (inactive),
CN(C)NC(=S)Nc1ccc(Cl)cc1,-4.31% (inactive),
Cc1ccc(C)c(NC(=S)NNc2ccc(F)cc2F)c1,-5.48% (inactive),
Cc1ccc(N=C2NC(=O)/C(=C/C=C/c3ccco3)S2)cc1,-2.91% (inactive),
CCCCc1nnc(NC(=O)c2ccccc2OCc2c(C)noc2C)s1,-1.03% (inactive),
Cc1ccccc1NC(=O)c1c([N+](=O)[O-])c(C(C)(C)C)nn1C,-1.26% (inactive),
COc1ccc(OCCCC(=O)Nc2nc(-c3ccccn3)cs2)cc1,9.17% (inactive),
Clc1cccc(Cl)c1C1Nc2cccc3cccc(c23)N1,-3.31% (inactive),
CCCCCC1CCC(c2n[nH]c(=S)n2C)CC1 (stereo not drawn),-5.76% (inactive),
CC(=O)Nc1nonc1NC(=O)CSc1nc2ccccc2o1,-7.81% (inactive),
COc1ccc2ccccc2c1/C=N/NC(=S)NCCN1CCOCC1,-2.79% (inactive),

SMILES,activation,Potency
Cc1ccc(S(=O)(=O)Nc2cccnc2)cc1,-2.88% (inactive),
O=[N+]([O-])c1ccc(OCC(O)CN(C2CCCCC2)C2CCCCC2)cc1 (stereo not drawn),-0.892% (inactive),
CCN(CC)CCCNC(=O)CCC(=O)NNc1nc2ccccc2c2nc(C)nn12,-1.51% (inactive),
COc1ccc(CN2CCCC(C(=O)c3ccc(Cl)cc3)C2)cc1Cn1cccn1 (stereo not drawn),5.4% (inactive),
CNC(=S)N/N=C1\CC(c2ccccc2)Oc2ccccc21 (stereo not drawn),-2.26% (inactive),
CC(C)c1nnc(NC(=O)c2cnccn2)s1,0.236% (inactive),
O=C(O)c1ccc(C2Nc3ccccc3C(=O)N2Cc2ccccc2)cc1 (stereo not drawn),-0.733% (inactive),
CCN(CC)C(=O)[C@H]1C[C@H](CC(=O)NCc2cccc(C(F)(F)F)c2)C(=O)N2CCc3c([nH]c4cc(-c5ccco5)ccc34)[C@]12C,0.311% (inactive),
CCNC(=S)NNc1nncc2ccccc12,-2.03% (inactive),
Cc1cccnc1NC(=S)Nc1ccc(Br)cc1Cl,-1.9% (inactive),
Cc1cc(-c2n[nH]c(=S)n2/N=C/C(Cl)=C/c2ccccc2)n[nH]1,-3.11% (inactive),
S=C(N/N=C/c1ccc(Cl)c(Cl)c1)Nc1ccccc1Cl,-4.07% (inactive),
FC(F)(F)c1nc2ccccc2nc1N/N=C\c1ccccc1,-2.93% (inactive),
Cc1ccccc1NS(=O)(=O)c1ccc2oc(=O)ccc2c1,-3.24% (inactive),
COc1ccc(OC)c(CNC(=O)CCCc2cn(C)c3ccccc23)c1,-4.25% (inactive),
CCCCC(=O)NC(c1cccc([N+](=O)[O-])c1)c1c(OC(C)=O)ccc2ccccc12 (stereo not drawn),-2.28% (inactive),
CCCC(=O)NC(c1ccc(OC)cc1)c1ccc2cccnc2c1O (stereo not drawn),,4.11 µM (active)
CCOC(=O)c1sc(NC(=O)CSc2nnc(C(C)C)n2C)nc1C,-3.85% (inactive),
Cc1cccc(-n2ncc3c(Nc4c(C)n(C)n(-c5ccccc5)c4=O)ncnc32)c1,-4.29% (inactive),
COc1ccccc1CN1C[C@@H]2C[C@@H](c3ccc4nsnc4c3)N3CCC[C@@]23C1=O,-1.58% (inactive),
Cc1c(C(=O)OC2CCC(C)CC2)[nH]c2c1C(=O)CCC2 (stereo not drawn),-0.463% (inactive),
O=C(CNc1cccc(Cl)c1)c1ccc(Br)cc1,-2.41% (inactive),
COc1ccccc1NS(=O)(=O)c1cc(NC(=O)CNC(=O)c2ccc(C)s2)ccc1Cl,-2.81% (inactive),

SMILES,activation,Potency
C/C(CS(=O)(=O)c1ccc(Cl)c(Cl)c1)=N/NC(N)=S,-1.93% (inactive),
COc1ccc(NC(=S)Nc2ccccn2)c(OC)c1,-1.86% (inactive),
CC(C)NS(=O)(=O)c1ccc(NC(=O)C(C)Oc2ccc(C(=O)c3ccccc3)cc2)cc1 (stereo not drawn),0.57% (inactive),
COCCNC(=S)N/N=C(\C)c1ccc(Cl)c(Cl)c1,-1.6% (inactive),
CCCC(=O)NC(c1ccccc1OC)c1ccc2cccnc2c1O (stereo not drawn),-3.63% (inactive),
C/C(=N\NC(=S)NCc1ccccc1)c1ccc2ccccc2c1OC(F)F,-2.23% (inactive),
COc1ccc(-c2cn3cccnc3n2)cc1F,-3.26% (inactive),
O=C(N/N=C/c1cccs1)c1cncc(Br)c1,-2.47% (inactive),
Cc1cccc(NC(=S)NC(=O)c2cccs2)n1,-2.07% (inactive),
COc1ccc(C2CC(c3ccccc3)=NN2C(=O)COC(=O)c2cccc(N)c2)cc1 (stereo not drawn),7.98% (inactive),
CCOC(=O)N1CCN(Cc2c(F)cccc2F)CC1,-2.4% (inactive),
CC(=O)N(c1ccccc1)C(C)c1nc(C#N)c(C#N)nc1C (stereo not drawn),-1.35% (inactive),
Cc1nc2ccc(NC(=O)CS(=O)(=O)c3ccccc3)cc2s1,-1.85% (inactive),
S=C(NCc1ccccn1)Nc1ccc(Cl)c(Cl)c1,-3.46% (inactive),
C/C(=N\NC(=S)NCCc1ccccc1)c1ccc(Cl)cc1Cl,-2.3% (inactive),
COc1ccc(N(CC(=O)N2CCCC2)S(C)(=O)=O)cc1,-3.72% (inactive),
O=C(c1cccs1)N1N=C(c2ccccc2)CC1c1ccc(O)cc1 (stereo not drawn),6.49% (inactive),
COc1ccc(NC(=O)c2cc3c(-c4ccc(OC)c(OC)c4)nn(C)c3s2)cc1OC,-0.0302% (inactive),
COc1ccc(CNc2nc(SCC(=O)NCc3ccco3)nc3ccccc23)cc1,-0.667% (inactive),
CCOC(=O)C1=C(C)N(c2ccc(OC)cc2)C(=O)/C1=C\c1ccc(O)c(OCC)c1,6.03% (inactive),
O=C(OCC1CC(c2ccccc2)=NO1)c1ccco1 (stereo not drawn),0.568% (inactive),
